# Measurements published in PubChem BioAssay.
# Active and inactive are the calls of the source. Unless noted, no rule for the calls is given here.
# Experiments:
# [1] = system: Wnt5a (protein binding on small-molecule microarray); assay: small molecules binding Wnt5a protein – biophysical, small-molecule microarray, 635/667 nm fluorescence, primary screen (AID 1142); settings: 635 nm fluorescence, higher = more signal;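 also: fluorescence read at 667 nm with signal to noise per printed feature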
# [2] = ATP-based viability of Huh7 replicon cells – cell-based, CellTiter-Glo luminescence, basal, 48 h, cytotoxicity control for HCV replication inhibitor project, primary screen (AID 1143); settings: higher = more signal, called active from +8 up or from −8 down;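 also: Huh7 hepatoma cells carrying a hepatitis C replication reporter with no stimulus; test concentration not given here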
# [3] = Pseudomonas biofilm growth suppression – PAO1 strain, BacTiter-Glo luminescence, LB-PBS, primary screen (AID 1144); settings: P. aeruginosa PAO1 biofilm, 12 h, higher = more signal
# [4] = basal CRE-LacZ reporter activity in PC12 – cell-based, unstimulated, primary screen (AID 1145); settings: no forskolin, luminescence, 4.5 h, higher = more signal, called active from +8 up or from −8 down
# [5] = forskolin-driven CRE-LacZ activity in PC12 – cell-based, CRE-LacZ reporter, forskolin-stimulated, primary screen (AID 1146); settings: luminescence, 4.5 h, higher = more signal, called active from +8 up or from −8 down;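 also: PC12 cells with 6xCRE LacZ reporter stimulated by forskolin 10 µM; beta-galactosidase reporter signal reflecting CREB driven transcription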
# [6] = biological target: Streptavidin (Streptomyces avidinii) (UniProt P22629); assay: compounds binding control protein streptavidin – biophysical, small-molecule microarray, 635/667 nm fluorescence, artefact control for SMM compound annotation, primary screen (AID 1147); settings: higher = more signal;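 also: signal reflects streptavidin binding to arrayed compounds as a control protein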
# Streptavidin (Streptomyces avidinii), sequence (P22629 whole entry, looked up): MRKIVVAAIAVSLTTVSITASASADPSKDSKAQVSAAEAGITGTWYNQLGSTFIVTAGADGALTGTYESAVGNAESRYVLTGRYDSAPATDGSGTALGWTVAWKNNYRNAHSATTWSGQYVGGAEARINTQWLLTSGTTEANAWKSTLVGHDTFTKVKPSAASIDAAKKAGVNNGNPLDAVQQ
# [7] = probe aInhba binding on compound microarray – biochemical, small-molecule microarray, 635/667 nm fluorescence, primary screen (AID 1148); settings: higher = more signal;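 also: score merges 667nm spot fluorescence with signal-to-noise for antibody binding to printed compounds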
# [8] = biological target: Torsin-1A (Homo sapiens) (UniProt O14656); assay: TOR1A wild-type binding on microarray – cell lysate, small-molecule microarray, lysate, 635/667 nm, primary screen (AID 1149); settings: COS7 hTOR1A-WT lysate, 635 nm fluorescence, higher = more signal
# Torsin-1A (Homo sapiens), sequence (O14656 whole entry, looked up): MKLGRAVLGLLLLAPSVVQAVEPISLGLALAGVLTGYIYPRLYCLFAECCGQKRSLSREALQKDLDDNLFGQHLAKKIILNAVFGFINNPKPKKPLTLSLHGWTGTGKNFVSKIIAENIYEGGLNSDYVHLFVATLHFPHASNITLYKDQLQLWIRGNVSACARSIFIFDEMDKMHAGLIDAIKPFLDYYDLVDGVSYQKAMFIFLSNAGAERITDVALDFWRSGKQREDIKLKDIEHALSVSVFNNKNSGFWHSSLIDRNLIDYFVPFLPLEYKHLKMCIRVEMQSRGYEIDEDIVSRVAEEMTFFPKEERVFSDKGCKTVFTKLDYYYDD
# [9] = biological target: Torsin-1A (Homo sapiens) (UniProt O14656); assay: torsin A mutant lysate binding on microarrays – cell lysate, small-molecule microarray, COS7 lysate, 635/667 nm fluorescence, primary screen (AID 1150); settings: COS7 hTOR1A mutant lysate, 635 nm fluorescence, higher = more signal;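 also: score pools 667 nm emission and signal to noise measuring lysate protein binding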
# [10] = system: Sonic hedgehog protein (Shh); assay: Sonic hedgehog microarray binding compounds – biochemical, small-molecule microarray, 635/667 nm fluorescence, primary screen (AID 1151); settings: 635 nm fluorescence, higher = more signal;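 also: Shh protein binding to compounds spotted on small-molecule microarray slides; score combines spot fluorescence intensity with signal-to-noise across triplicate slides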
# [11] = optical density shifts of acrAB sulA E. coli – strain DRC41, OD650, 48 h, E. coli filamentation inducer project, primary screen (AID 1152); settings: higher = more signal, called active from +8 up or from −8 down;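 also: E. coli MC1000 strain DRC41 lacking acrAB efflux pump and sulA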
# [12] = probe aLefty1 binding on compound microarray – biochemical, small-molecule microarray, 635/667 nm fluorescence, primary screen (AID 1153); settings: higher = more signal;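 also: score merges spot fluorescence with signal-to-noise ratio from the scanned slide images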
# [13] = plasmodial surface anion channel blockers, osmotic lysis – cell-based, P. falciparum Indochina, OD700, 1 h, primary screen (AID 1154); settings: P. falciparum Indochina infected RBC osmotic lysis, higher = more signal, called active from +8 up or from −8 down
# [14] = plasmodial surface anion channel blockers, osmotic lysis – cell-based, P. falciparum Indochina, OD700, 2 h, primary screen (AID 1155);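 also: lysis reports solute entry through the parasite surface anion channel PSAC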; settings: P. falciparum Indochina infected erythrocytes, higher = more signal, called active from +8 up or from −8 down
# [15] = changes in parasitized red cell lysis, either direction – P. falciparum Indochina, OD700, 3 h, PSAC antagonist project, primary screen (AID 1156); settings: P. falciparum-infected erythrocytes, osmotic lysis, higher = more signal, called active from +8 up or from −8 down
# [16] = plasmodial surface anion channel blockers, osmotic lysis – cell-based, P. falciparum Indochina, OD700, 18 h, primary screen (AID 1157); settings: P. falciparum Indochina infected erythrocytes, osmotic lysis OD700, 18 h; higher = more signal, called active from +8 up or from −8 down
# [17] = S6 kinase pathway phospho-S6 level changes – cell-based, A549, cytoblot, luminescence, serum-stimulated, primary screen (AID 1158); settings: 5 h, higher = more signal;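 also: serum-stimulated A549 lung adenocarcinoma cells; signal is phosphorylated S6 detected by cytoblot immunostaining with HRP secondary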
# [18] = biological target: NADPH oxidase 2 (Homo sapiens) (UniProt P04839); assay: compounds shifting NOX2 Amplex Red fluorescence – cell-based, HEK293-NOX2, PMA-stimulated, NOX inhibitor project, primary screen (AID 1159); settings: 45 min, higher = more signal, called active from +8 up or from −8 down; also: test concentration not given here
# NADPH oxidase 2 (Homo sapiens), sequence (P04839 whole entry, looked up): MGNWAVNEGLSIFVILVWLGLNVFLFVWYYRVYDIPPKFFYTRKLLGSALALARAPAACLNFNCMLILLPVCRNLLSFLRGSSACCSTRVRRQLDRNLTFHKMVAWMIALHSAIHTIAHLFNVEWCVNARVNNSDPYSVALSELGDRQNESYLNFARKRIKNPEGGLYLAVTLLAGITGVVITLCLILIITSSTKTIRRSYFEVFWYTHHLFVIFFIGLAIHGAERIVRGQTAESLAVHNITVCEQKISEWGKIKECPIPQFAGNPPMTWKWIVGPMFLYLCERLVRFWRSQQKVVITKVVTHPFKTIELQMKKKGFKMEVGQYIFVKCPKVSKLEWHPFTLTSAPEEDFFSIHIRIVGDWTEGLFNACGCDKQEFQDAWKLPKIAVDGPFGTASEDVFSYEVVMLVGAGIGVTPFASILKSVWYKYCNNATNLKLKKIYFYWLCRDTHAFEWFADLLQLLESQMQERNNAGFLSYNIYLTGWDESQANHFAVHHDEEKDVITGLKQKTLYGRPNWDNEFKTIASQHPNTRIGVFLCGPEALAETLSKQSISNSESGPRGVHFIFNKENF
# [19] = biological target: NADPH oxidase 4 (Homo sapiens) (UniProt Q9NPH5); assay: compounds shifting NOX4 Amplex Red fluorescence – cell-based, HEK293-NOX4, tetracycline-induced, NOX inhibitor project, primary screen (AID 1160); settings: HEK293-NOX4, Amplex Red H2O2 fluorescence, 45 min; higher = more signal, called active from +8 up or from −8 down
# NADPH oxidase 4 (Homo sapiens), sequence (Q9NPH5 whole entry, looked up): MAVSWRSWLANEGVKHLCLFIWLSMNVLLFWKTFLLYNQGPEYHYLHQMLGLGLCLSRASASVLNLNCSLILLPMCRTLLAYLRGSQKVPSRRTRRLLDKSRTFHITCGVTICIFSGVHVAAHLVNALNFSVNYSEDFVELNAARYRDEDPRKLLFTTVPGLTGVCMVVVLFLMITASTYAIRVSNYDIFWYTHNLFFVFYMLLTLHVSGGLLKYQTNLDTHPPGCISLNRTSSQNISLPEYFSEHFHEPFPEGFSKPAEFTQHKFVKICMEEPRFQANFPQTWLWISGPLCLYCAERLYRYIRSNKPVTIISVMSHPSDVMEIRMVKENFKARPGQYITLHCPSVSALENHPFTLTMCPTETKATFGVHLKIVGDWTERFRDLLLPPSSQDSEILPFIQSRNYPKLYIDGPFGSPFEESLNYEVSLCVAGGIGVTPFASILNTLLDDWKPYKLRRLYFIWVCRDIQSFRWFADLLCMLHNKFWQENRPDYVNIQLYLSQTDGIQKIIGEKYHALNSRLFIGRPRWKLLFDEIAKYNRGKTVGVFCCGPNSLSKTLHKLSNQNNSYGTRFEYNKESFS
# [20] = biological target: NADPH oxidase 5 (Homo sapiens) (UniProt Q96PH1); assay: compounds shifting NOX5 Amplex Red fluorescence – cell-based, HEK293-NOX5, NOX inhibitor project, primary screen (AID 1161); settings: HEK293-NOX5, ionomycin, 45 min, higher = more signal
# NADPH oxidase 5 (Homo sapiens), sequence (Q96PH1 whole entry, looked up): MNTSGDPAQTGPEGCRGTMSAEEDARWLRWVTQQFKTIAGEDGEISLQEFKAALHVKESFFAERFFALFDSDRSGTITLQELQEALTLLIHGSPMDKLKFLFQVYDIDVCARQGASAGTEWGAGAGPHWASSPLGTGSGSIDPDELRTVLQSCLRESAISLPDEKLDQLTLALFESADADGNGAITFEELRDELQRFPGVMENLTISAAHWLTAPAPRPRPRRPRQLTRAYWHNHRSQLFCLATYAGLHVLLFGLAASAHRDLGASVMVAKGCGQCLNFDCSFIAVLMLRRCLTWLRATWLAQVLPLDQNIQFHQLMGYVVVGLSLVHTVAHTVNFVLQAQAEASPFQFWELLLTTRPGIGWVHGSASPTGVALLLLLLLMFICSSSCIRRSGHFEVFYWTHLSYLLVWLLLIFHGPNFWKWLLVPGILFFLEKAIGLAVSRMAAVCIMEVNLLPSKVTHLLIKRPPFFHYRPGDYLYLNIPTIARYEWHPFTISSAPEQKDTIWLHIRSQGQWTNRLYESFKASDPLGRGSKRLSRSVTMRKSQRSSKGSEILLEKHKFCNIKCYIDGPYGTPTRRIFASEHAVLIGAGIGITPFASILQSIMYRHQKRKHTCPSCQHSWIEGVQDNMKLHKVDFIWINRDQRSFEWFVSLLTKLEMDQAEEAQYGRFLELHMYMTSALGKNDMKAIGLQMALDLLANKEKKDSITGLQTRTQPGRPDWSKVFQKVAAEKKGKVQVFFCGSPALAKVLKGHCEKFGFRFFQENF
Compound,composite z-score [1],z-score [2],z-score [3],z-score [4],z-score [5],composite z-score [6],composite z-score [7],composite z-score [8],composite z-score [9],composite z-score [10],z-score [11],composite z-score [12],z-score [13],z-score [14],z-score [15],z-score [16],z-score [17],z-score [18],z-score [19],z-score [20]
NCCCCCNC(=O)[C@@H]1C[C@@H]2C(=O)N[C@@H](CCCCN)C(=O)N2[C@@H]1c1cccc(OCCO)c1,0.331,0.21 (inactive),-0.85 (inactive),-0.541 (inactive),-0.304 (inactive),0.302,-0.331,0.247,-0.02,1.55,1.17 (inactive),-0.432,0.539 (inactive),0.0681 (inactive),1.24 (inactive),0.0802 (inactive),-0.157,0.141 (inactive),0.557 (inactive),0.582
CCOC(=O)C[C@H]1[C@H](OC(=O)c2ccc(-c3ccccc3)cc2)[C@@H](NC(=O)c2ccc3ccccc3n2)c2cc(OCCCO)ccc2N1C(=O)c1ccccc1,0.111,-0.727 (inactive),0.306 (inactive),-0.477 (inactive),-0.169 (inactive),0.968,0.109,0.448,0.397,0.861,-0.715 (inactive),0.0367,0.18 (inactive),-0.168 (inactive),-0.571 (inactive),0.261 (inactive),0.893,-0.59 (inactive),-1.72 (inactive),-1.04
C=C(C(=O)CC[C@H](OC(=O)c1cccnc1)c1ccc(CO)o1)C(C)C,0.159,0.3 (inactive),0.232 (inactive),0.48 (inactive),1.17 (inactive),0.441,0.228,0.684,0.449,1.79,-0.92 (inactive),0.333,1.73 (inactive),-0.115 (inactive),-0.158 (inactive),-0.0363 (inactive),-0.143,0.637 (inactive),0.123 (inactive),-0.0889
O=C(CS)NCCCCCCNC(=O)[C@H]1C[C@H]2C(=O)N[C@@H](Cc3ccccc3)C(=O)N2[C@H]1c1cccc(OCCO)c1,1.02,0.0054 (inactive),-0.885 (inactive),0.285 (inactive),-0.579 (inactive),1.22,0.177,0.78,1.06,1.72,-0.405 (inactive),0.269,6 (inactive),0.988 (inactive),-0.228 (inactive),0.351 (inactive),0.882,1.76 (inactive),0.441 (inactive),-0.135
COCCOC(=O)N1C(=O)[C@@]2(c3cc(C#Cc4ccc(OC)cc4)ccc31)[C@H](C(=O)NC[C@H](O)c1ccccc1)[C@H]1C(=O)O[C@H](c3ccccc3)[C@H](c3ccccc3)N1[C@@H]2c1ccc(O)cc1,0.317,-2.05 (inactive),-0.392 (inactive),-1.01 (inactive),-1.19 (inactive),0.582,0.0228,0.772,0.527,1.73,-0.16 (inactive),0.289,1.48 (inactive),0.702 (inactive),-0.784 (inactive),0.704 (inactive),0.236,1.04 (inactive),0.0374 (inactive),0.00809
O=C1c2ccccc2[C@@]2(Cc3ccccc3N(C3CC3)C2=O)[C@H](c2ccc(CO)cc2)N1C1CCCCC1,-0.157,0.0786 (inactive),0.122 (inactive),0.145 (inactive),0.428 (inactive),-0.885,-0.0791,-0.822,-0.928,-0.309,-0.301 (inactive),-0.0066,0.667 (inactive),-0.0557 (inactive),0.181 (inactive),0.181 (inactive),-0.0814,0.112 (inactive),-1.7 (inactive),-1.45
Cc1c(NC(=O)/C(C#N)=C/C=C/c2ccccc2[N+](=O)[O-])c(=O)n(-c2ccccc2)n1C,-0.145,-3.01 (inactive),0.365 (inactive),-0.0243 (inactive),25.4 (active),0.293,-0.176,0.185,0.331,0.844,0.56 (inactive),-0.184,2.91 (inactive),0.548 (inactive),0.681 (inactive),0.0839 (inactive),-0.243,-0.235 (inactive),0.0287 (inactive),0.657
CC(C)(C)OC(=O)CC[C@]1(C(=O)N2CCOCC2)N=C(c2ccc(OCCCO)cc2)O[C@H]1c1ccccc1,0.959,-1.37 (inactive),0.838 (inactive),-0.114 (inactive),1.06 (inactive),2.02,-0.152,-0.0284,0.618,-0.733,1.12 (inactive),0.0468,22.9 (active),5.18 (inactive),1.05 (inactive),0.815 (inactive),-0.208,-0.291 (inactive),-0.457 (inactive),-0.474
COc1cc(CO)cc(I)c1O[C@H]1C=C(C(=O)NCCO)C[C@@H](N(CC2CCCCC2)C(=O)c2ccc(C(F)(F)F)cc2)[C@@H]1O,-0.0143,-0.494 (inactive),-0.312 (inactive),2.57 (inactive),-1.22 (inactive),-0.0411,-0.0403,0.0494,0.0547,1.23,1.76 (inactive),-0.0547,1.05 (inactive),0.447 (inactive),1.69 (inactive),0.329 (inactive),0.597,-0.363 (inactive),0.916 (inactive),0.686
